Screening results deposited in PubChem BioAssay by several laboratories.
A selection: hits, their analogues and other compounds. The true share with any hit is near 3.1%.
PGE2 EP2 inh: blocks the human prostaglandin E2 receptor EP2; inhibition, % at 25 µM; AID 1422; C6 glioma cells expressing human EP2, cAMP TR-FRET; cells stimulated with saturating PGE2; 260,000 tested, 0.52% active;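 active = percent inhibition above 40 after rounding to a whole number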;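 note: rat C6 glioma host cells with rolipram phosphodiesterase inhibitor present; the protocol text gives 20 µM as final concentration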
Target sequence (P43116 whole entry, looked up): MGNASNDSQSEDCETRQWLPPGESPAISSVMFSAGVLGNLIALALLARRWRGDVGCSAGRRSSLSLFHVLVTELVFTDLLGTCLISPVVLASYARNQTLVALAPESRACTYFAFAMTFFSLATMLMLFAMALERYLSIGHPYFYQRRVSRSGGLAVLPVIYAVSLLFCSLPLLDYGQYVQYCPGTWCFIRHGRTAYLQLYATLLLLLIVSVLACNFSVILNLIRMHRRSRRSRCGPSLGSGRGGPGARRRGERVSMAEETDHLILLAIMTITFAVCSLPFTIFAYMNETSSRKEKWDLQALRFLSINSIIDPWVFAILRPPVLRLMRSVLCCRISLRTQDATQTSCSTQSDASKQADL
Cl transport mod: KCC2 (human) Cl- transport modulation. KCC2 cells, thallium flux FluoZin-2 fluorescence. B-score of Tl+ flux slope (higher = more flux/activation; lower = inhibition) at 10 µM. 190,000 tested, 2.2% active. AID 1456. Q9H2X9;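 active = thallium flux slope and its plate-corrected score both differing from the plate sample mean at a set confidence after two filtering rounds, in either direction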;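 note: slope of fluorescence scaled to starting intensity during 10 to 20 s after thallium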
EP2 mod: EP2 receptor (human) modulation | 260,000 tested, 0.83% active | EP2-expressing cells, cAMP HTRF FRET, PGE2 co-stimulation | induction, % at 25 µM | P43116;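 active = compounds whose cAMP rise, as percent of the full-agonist control response, exceeds 60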;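 note: rat C6 glioma line stably carrying human EP2 under a CMV promoter; the protocol text gives 20 µM as final concentration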
S1P3 antagonist: antagonists of human S1P3 receptor; CHO S1P3 NFAT-BLA reporter, FRET fluorescence, antagonist mode; Q99500; 170,000 tested, 0.27% active; inhibition, % at 4.98 µM; AID 485;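 active = inhibition above the plate cutoff, the mean inhibition of test wells on that plate plus 3 SD, cut at about 28% in these data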;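 note: cells challenged with S1P at its EC80 of 0.8 µM; blue over green emission ratio from cleaved BLA substrate after 4 h stimulation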
Target sequence (Q99500 whole entry, looked up): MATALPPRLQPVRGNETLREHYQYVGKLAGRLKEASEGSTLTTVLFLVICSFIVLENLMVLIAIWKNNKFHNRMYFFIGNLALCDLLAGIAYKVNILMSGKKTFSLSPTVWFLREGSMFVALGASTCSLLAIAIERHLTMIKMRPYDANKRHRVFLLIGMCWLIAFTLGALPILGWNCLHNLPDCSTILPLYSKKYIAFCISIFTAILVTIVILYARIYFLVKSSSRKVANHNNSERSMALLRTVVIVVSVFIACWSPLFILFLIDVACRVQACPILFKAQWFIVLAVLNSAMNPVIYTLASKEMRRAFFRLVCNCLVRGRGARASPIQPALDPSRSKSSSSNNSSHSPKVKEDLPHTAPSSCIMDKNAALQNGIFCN
KCC2 secondary: confirmation of human KCC2 transport modulators | shares compounds with Cl transport mod | HEK293-KCC2, thallium flux, FluoZin2 fluorescence; hits give high values | normalised thallium flux (F/F0 slope) at 10 µM | 3,700 tested, 15% active | AID 1713;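 active = thallium flux slope above the same plate's solvent-only control mean plus 3 SD; inconclusive = the two replicate wells disagree; inactive = no significant difference from solvent-only control wells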
KCC2 bumet counter: bumetanide-insensitive thallium flux in KCC2 cells with ouabain, counter-screen. AID 1714. 3,700 tested, 49% active. HEK293-KCC2 + bumetanide/ouabain, thallium flux FluoZin2; hits give high values. shares compounds with Cl transport mod. normalized thallium flux at 10 µM;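 active = thallium entry rate above the same plate's blocked-transporter control wells by more than 3 SD; inconclusive = the two repeat wells disagree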;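 note: raw slope of fluorescence over initial fluorescence between 10 and 20 s after thallium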
KCC2 secondary2: KCC2 (human) modulation, second secondary assay; shares compounds with Cl transport mod; HEK293-KCC2, thallium flux FluoZin2 fluorescence; actives lie on both sides; F/F0 rise rate, 10–20 s post-thallium; normalized thallium flux at 10 µM; 3,700 tested, 23% active;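 active = thallium flux slope more than 3 SD above or below the plate's solvent-only control mean, mostly below; inconclusive = the two repeat wells disagreed; inactive = no significant shift from solvent-only controls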
HEK counter1: counter-screen for KCC2 modulators: effect in parental HEK293 cells | 3,700 tested, 46% active | thallium flux rate (normalised fluorescence) at 10 µM | thallium flux FluoZin2, ouabain; baseline-ratio fluorescence slope, 10–20 s after thallium | shares compounds with Cl transport mod;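 active = thallium flux rate significantly above the same plate's solvent-only control wells, beyond their mean plus 3 SD; inconclusive = the two replicate wells gave conflicting results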
KCC2 retest ouab: confirmation of human KCC2 modulators with ouabain | shares compounds with Cl transport mod | HEK293-KCC2, thallium flux FluoZin2 fluorescence; bidirectional: low = inhibitor, high = activator | raw Tl+ flux slope (below DMSO = inhibition, above = activation) at 10 µM | 3,700 tested, 48% active | AID 1717;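 active = thallium flux slope beyond 3 SD from same-plate DMSO control mean in most replicates, usually higher, sometimes lower; inconclusive = repeat tests gave conflicting results; inactive = no significant difference from controls in most replicates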;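 note: slope of initial-normalized fluorescence between seconds 10 and 20 after thallium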
HEK counter2: acts in parental HEK cells, second KCC2 counter-screen; shares compounds with Cl transport mod; HEK293 parental, thallium flux FluoZin-2 fluorescence slope; thallium flux slope at 10 µM; 3,700 tested, 33% active;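 active = thallium flux slope above the same plate's solvent-control mean plus 3 SD in both duplicate wells; inconclusive = duplicate wells that disagreed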;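 note: run without ouabain in cells lacking the KCC2 cotransporter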
A number is an active result; 0 = inactive; ? = inconclusive; - = no result shown.

SMILES	PGE2 EP2 inh	Cl transport mod	EP2 mod	S1P3 antagonist	KCC2 secondary	KCC2 bumet counter	KCC2 secondary2	HEK counter1	KCC2 retest ouab	HEK counter2
CC1CCC(=C(C#N)C(=O)Nc2cccc(Cl)c2)CC1 (configuration not stated)	0	0	0	-	-	-	-	-	-	-
COCCNC(=O)COc1ccc(C)cc1C	0	-4.4	0	-	0	0	0	0	0	?
CCOc1ccc(N(C(C)C(=O)Nc2ccc(OC)cc2)S(C)(=O)=O)cc1 (configuration not stated)	0	-5.01	0	0	0	0	0	0	0	0
COC(=O)c1c(NC(=O)COc2ccccc2)sc(C(=O)N2CCOCC2)c1C	0	-	0	-	-	-	-	-	-	-
Cn1c(-c2csc(-c3ccccc3)n2)n[nH]c1=S	0	5.23	0	0	0	0.0207	0	0.0171	0.0276	0.0205
O=C(NCc1ccccc1)C(=O)Nc1nc(-c2ccccc2)cs1	0	27.4	0	0	0.0208	0.0371	0	0.0532	0.0392	0.0161
COC(=O)C1=C(C(=O)OC)[C@@H]2N(Cc3ccccc3)c3ccccc3[C@@]23C[C@@H](C(=O)OC)N(C(C)=O)C3=N1	0	-1.1	0	-	0	0	0	0	0	0
COc1ccc(N(Cc2cc3ccccc3[nH]c2=O)C(=O)c2cc(OC)c(OC)c(OC)c2)cc1	0	-	0	-	-	-	-	-	-	-
Nc1ccc(S(=O)(=O)N2CCCC(C(=O)O)C2)cc1 (configuration not stated)	0	-	0	-	-	-	-	-	-	-
O=C(C1CCN(S(=O)(=O)c2cccc3cccnc23)CC1)N1CCN(c2ccc(Cl)cc2)CC1	0	-3.7	0	0	0	?	0	0	0	0
Cc1cccc(NC(=S)N=Nc2c(O)n(CN3CCOCC3)c3ccccc23)c1C	0	5.3	0	0	0.024	0.021	0	0.012	0.026	0.012
CC(=O)Nc1ccc(S(=O)(=O)Nc2cccc(-c3nc4ccccc4o3)c2)cc1	0	-	0	-	0	?	0	0	0	0
CCn1c(-c2sc(-c3ccccc3)nc2C)n[nH]c1=S	0	3.89	0	0	0	0.0132	0	0.0138	?	0.0173
O=C(O)CSc1nc2ccccc2s1	0	0	0	0	-	-	-	-	-	-
Cc1ccc(N=Nc2c(O)n(CN3CCOCC3)c3ccccc23)cc1	-	-	0	-	-	-	-	-	-	-
O=C(Nc1nnc(-c2ccco2)o1)c1ccc(Cl)cc1	0	29	0	0	0.0324	0.069	?	0.0314	0.0604	0.0166
COc1ccc(S(=O)(=O)N2CCN(Cc3ccccc3)CC2)cc1Cl	0	-	0	-	-	-	-	-	-	-
Cn1c(C(=O)NCCN2CCN(c3ccccc3F)CC2)cc2c(=O)n(C)c3ccccc3c21	-	-4.7	0	0	0	0	0.022	0	?	0
Cc1cc2cc(C(c3nnnn3Cc3ccccc3)N3CCc4ccccc43)c(=O)[nH]c2cc1C (configuration not stated)	0	-	0	-	0	0	0	0	0.014	0
COc1cc(/C=C/c2cc(C(F)(F)F)[nH]c(=O)n2)cc(Cl)c1O	0	-	0	-	-	-	-	-	-	-
Cc1ccc(NC(=O)/C(=C\C=C\c2ccccc2)NC(=O)c2ccccc2)cc1	0	-4	0	-	?	0	0	0	0.013	0
CCOC(=O)N1CCN(C(=O)c2cc(C)no2)CC1	-	-3.9	0	0	0	0	0	0	0	0
CCc1ccccc1NC(=O)CSc1nc2c(c(-c3ccco3)c1C#N)CCCC2	0	0	0	0	-	-	-	-	-	-
CO[C@H]1C[C@@H]2CC[C@@H](C)[C@@](O)(O2)C(=O)C(=O)N2CCCC[C@H]2C(=O)O[C@H]([C@H](C)C[C@@H]2CC[C@@H](O)[C@H](OC)C2)CC(=O)[C@H](C)C=C(C)[C@@H](O)[C@@H](OC)C(=O)[C@H](C)C[C@H](C)C=CC=CC=C1C	-	0	0	-	0	0	0	0	0	0
Oc1ccc(COCc2ccccc2)c2cccnc12	0	3.3	0	0	0	0.028	0	0.013	?	0
SMILES	PGE2 EP2 inh	Cl transport mod	EP2 mod	S1P3 antagonist	KCC2 secondary	KCC2 bumet counter	KCC2 secondary2	HEK counter1	KCC2 retest ouab	HEK counter2
COc1ccc(CN(Cc2cc3ccc(C)cc3[nH]c2=O)C(=O)Nc2ccccc2OC)cc1	0	-	0	-	-	-	-	-	-	-
O=C(CSc1nnnn1-c1ccc(Cl)cc1)N1CCc2ccccc2C1	0	-	0	0	0	?	0.0248	0	?	0
Cc1sc(/C=C2\C(=O)ON=C2c2ccccc2)cc1Br	0	0	0	0	-	-	-	-	-	-
Cc1[nH]c(=S)sc1Cc1ccc(Cl)c(Cl)c1	0	48.6	0	0	?	0.0844	?	0.0365	0.0483	0.0149
CCc1cc2cc3c(cc2nc1SCC(=O)Nc1ccc(OC)cc1)OCO3	0	-	0	-	-	-	-	-	-	-
CCOC(=O)c1cc2c(ccn2-c2ccc(F)cc2)n1CC(=O)NC(C)(C)C	0	-5.6	0	0	0	0	0.024	0	0.017	0
NC(=S)N=Nc1c(O)n(CCCl)c2ccc(Br)cc12	0	29	0	0	0.017	0.069	0	0.03	0.042	0.015
COc1ccc(CN2CCC(O)(c3ccccc3F)CC2)cc1CO	0	-	0	-	-	-	-	-	-	-
CCOc1ccc(NC(=O)c2sc(NC(=O)c3ccccc3F)c(C(=O)OC)c2C)cc1	0	-	0	-	-	-	-	-	-	-
O=c1oc2ccccc2c(NCc2cccc(F)c2)c1[N+](=O)[O-]	0	-	0	-	0	0	0	0	0.0219	0
CCCn1c(SCC(=O)N2CCCCC2)nnc1-c1ccco1	0	5.6	0	0	0	0	0	0	0	0
CCn1c(CCNC(=O)c2cccs2)nnc1SCC(=O)Nc1nc(-c2ccccc2)cs1	0	-3.22	0	-	0	0	?	0	0.0137	0
O=C(OCCCc1ccncc1)c1ccc(S(=O)(=O)N2CCOCC2)cc1	0	-	0	0	0	0.0183	0	0.0109	0	0.0114
N#Cc1nc(-c2cccs2)oc1N1CCN(Cc2ccccc2)CC1	0	-	0	0	0	?	0.0228	0	0	0
CCC(CN1CCC(C)CC1)NC(=O)Cc1cc(C(C)=O)ccc1OC (configuration not stated)	0	-	0	-	-	-	-	-	-	-
O=c1cc(CSc2nnnn2-c2ccccc2)nc2scc(-c3ccccc3)n12	0	-4.71	0	0	0	0	0.0235	0	0.0127	0
O=C(Oc1cc(=O)n2ccccc2n1)c1ccccc1	0	-4.28	0	0	0.0122	0	0	0.00564	0	0
